Our source for the Potency values is PubChem BioAssay (NCATS).

Inconclusive results are not listed. Entries that show only a call come without a potency. Calls of active or inactive are those of the source. Calls come from the whole dose curve; as a rule, active = well fitted cell-killing curve with a large enough effect; inconclusive = small, poorly fitted or top-dose-only effect, or effect the other way; inactive = flat fitted curve, though single readings scatter.
Potency is the fitted concentration of half-maximal effect.

For the assay, the system named is CAOV3. The experiment in a line: Primary qHTS to identify gynecologic anti-cancer compounds using libraries of approved drugs and bioactive compounds (AID 1345084). Note: nearly all actives have a fitted effect of over 55% in size. As to conditions: Gynecologic cancer cell panel viability, ATPlite luminescence, 48 h; series mostly up to 57.5 µM. The source says:
National Center for Advancing Translational Sciences [NCATS] Assay Overview: Chemotherapeutic drug responses vary from cancer to cancer and from patient to patient. These variations could be caused by a number of factors including patient genomic background, tumor mutations, tumor heterogeneity, and aspects of drug treatment. Chemotherapeutic drug resistance is also a common issue and can lead to ineffective treatment and patient death. Here we have profiled the cell killing effects of thousands of compounds to characterize the responses in three gynecological cancers, identify cancer-selective compounds, and understand the diversity of responses to these compounds from pan-cancer suppressors to single cell line selective compounds. In this assay, we screened a 7,914 compound drug library that included approved drug and bioactive compounds in six ovarian, three cervical, and […] placental cancer cell lines using the ATPlite assay for cell viability. […] The cervical cancer cell lines included HeLa, Ca Ski, and C-33 A. The placental cancer cell lines included JEG-3. HEK 293T cells were used as the control cell line to determine the selectivity index. ATPlite is a luminescence based assay reliant on the conversion of a luciferase substrate to light in the presence of ATP. As a cytotoxic compound will suppress growth and decrease the number of cells, the concentration of ATP will decrease, and less light signal will be detected in the well.
Assay Protocol Summary: 1,000 cells in 4 uL of media were dispensed into white, solid bottom 1536-well plates using a Multidrop Combi (Thermo Scientific). The Assay plates were incubated for 16 hours at 37 C with 5% CO2 in assay plates, followed by the addition of 23 nL of DMSO or drug dissolved in DMSO. Each compound was assayed in five concentrations (0.092, 0.46, 2.3, 11.5, and 57.5 uM), using the automated Wako 1536 Pin Tool workstation and incubated at 37 C with 5% CO2 48 hours. 4 uL of ATPlite, the ATP monitoring reagent, was then added to the each well of the assay plates using the Multidrop Combi reagent dispenser followed by incubation for 15 minutes at room temperature. The resulting luminescence was measured using the ViewLux plate reader.
For orientation: qHTS replaces the single test concentration by a dilution series.
Regarding `O=C(NC[C@H](O)CN1CCc2ccccc2C1)c1ccnc(NC2CCC2)c1`, the Potency entry was “inactive”.

In the case of `COc1cc2c(cc1O)C1(Cc3ccc4c(c3C1O)OCO4)[N+](C)([O-])CC2` (stereo not given), the Potency result was “inactive”.

Regarding `CCOC(=O)N1CCC(N2CCC[C@@H](NC(=O)c3ccccc3C)C2)CC1`, the Potency result was “inactive”.

With `O=C(NCCCNc1nc(Nc2cccc(CN3CCOCC3)c2)ncc1C1CC1)C1CCC1`, the Potency was 11.2 µM (active).

As for `CC(C)(Cc1ccccc1)NCC(O)c1ccc(O)c(NS(C)(=O)=O)c1` (stereo not given), the Potency entry is “inactive”.

Turning to `O=C(NCCCN1CCOCC1)c1cnn2c(-c3ccccc3)cc(-c3ccccc3)nc12`, the Potency result was “inactive”.

`c1ccc(-c2ccc(CNc3nc(-c4ccccn4)nnc3-c3ccccc3)cc2)cc1`: the Potency was 8.91 µM (active).

As to `CC(=O)C=C=C1C(C)(C)CC(O)CC1(C)O[C@@H]1O[C@H](CO[C@H]2OC[C@](O)(CO)[C@H]2O)[C@@H](O)[C@H](O)[C@H]1O` (stereo not given in full), the Potency result is “inactive”.

Regarding `COc1cc(C#N)ccc1S(=O)(=O)Nc1ccc2c(c1)cc(C)c(=O)n2C`, the Potency result was “inactive”.

As for `COc1ccc(-c2ccccc2)cc1NS(=O)(=O)c1cc(Cl)cc(Cl)c1O`, the Potency entry was “inactive”.

Consider `CC(C)(O)C1CC(=O)C2(C)C(CCC3(C)C(c4ccoc4)OC(=O)C4OC432)C12CCC(=O)OC2` (stereo not given), for which the Potency result is “inactive”.

In the case of `CNS(=O)(=O)c1ccccc1Nc1nc(Nc2ccc(N3CCN(C)CC3)cc2OC)ncc1Br`, the Potency is 2.24 µM (active).

As for `CN1CCN(S(=O)(=O)c2ccc(-c3cnc(N)c(C(=O)Nc4cccnc4)n3)cc2)CC1`, the Potency result is “inactive”.

With `CC[C@H](C)/C=C(C)/C=C/C1=CC2=CC(=O)[C@]3(C)OC(=O)[C@@H](C(C)=O)[C@@H]3C2=CO1`, the Potency result was “inactive”.

As to `Cc1[nH]c(/C=C2\C(=O)Nc3cc(-c4ccccc4)ccc32)c(C)c1CCC(=O)O`, the Potency entry was “inactive”.

As to `COc1ccccc1N1CCN(CC(C(=O)NC(C)(C)C)c2ccccc2)CC1` (stereo not given), the Potency entry was “inactive”.

`CC[C@H](C)/C=C(C)/C=C/C1=CC2=C(Cl)C(=O)[C@](C)(O)[C@H](OC(C)=O)[C@H]2CO1`: the Potency entry was “inactive”.

Turning to `CC(O)(C(=O)C1CC1(CO)COC1OC(CO)C(O)C(O)C1O)C1C(O)CC2C3CC=C4CC(O)CC(O)C4(C)C3C(O)CC21C` (stereo not given), the Potency is 1.78 µM (active).

On to `O=C(NCCN1CCC(n2c(=O)[nH]c3ccccc32)CC1)c1cc2cc(F)ccc2[nH]1`, for which the Potency result is “inactive”.

Take `C=C1C(=O)O[C@@H]2C3C(=C(C)[C@@H](O)[C@@H](OC(=O)/C(=C/C)COC(C)=O)[C@@H]12)C(=O)[C@H]1O[C@@]31C` (stereo not given in full): the Potency was 8.91 µM (active).

Take `C=C1C(=O)O[C@@H]2/C=C(\C)CC/C=C(\C)CC[C@@H]12`: the Potency entry is “inactive”.

On to `C=C1CC[C@@H](O)[C@]2(C)C[C@H]3OC(=O)C(=C)[C@H]3CC12` (stereo not given in full), for which the Potency result was “inactive”.

In the case of `C=C[C@H](/C=C\c1ccc(O)cc1)c1ccc(O)cc1`, the Potency entry was “inactive”.

In the case of `O=C(Nc1cnc(Cl)nc1)c1ccc(F)c(F)c1`, the Potency result is “inactive”.

Consider `COc1cc(/C=N\NC(=O)c2ccc3c(c2)OCO3)ccc1OCc1ccccc1`, for which the Potency result is “inactive”.

Turning to `Cc1cc(C(C)Nc2ccccc2C(=O)O)c2nc(N3CCOCC3)cc(=O)n2c1` (stereo not given), the Potency entry is “inactive”.

`CN(C)C(=O)NC1(c2ccccc2)CCN(CCC[C@]2(c3ccc(Cl)c(Cl)c3)CCCN(C(=O)c3ccccc3)C2)CC1`: the Potency was 20 µM (active).

With `COc1ccccc1N1CCN(CC[C@@](C)(C(=O)C2CCCCC2)c2ccccc2)CC1`, the Potency result was “inactive”.

As for `CNCc1cc(-c2ccccc2F)n(S(=O)(=O)c2cccnc2)c1`, the Potency entry was “inactive”.

In the case of `Cn1ncc(Cl)c1-c1cc(C(=O)N[C@H](CN)Cc2cccc(F)c2)sc1Cl`, the Potency result was “inactive”.

For the molecule `CCC(CC)C(=O)OC12C(OC(=O)C(C)C)C(C)C3(O)C(C=C(CO)CC4(O)C(=O)C(C)=CC43)C1C2(C)C` (stereo not given), the Potency entry was “inactive”.

With `Cc1cc(C)cc(-c2cnc3cc(Cl)c(-c4cccc(O)c4)cc3c2OCCCN)c1`, the Potency entry is “inactive”.

Take `O=C(NCc1ccccc1-c1ccccc1C(=O)NCCc1ccccn1)OCc1ccccc1`: the Potency entry was “inactive”.

In the case of `O=C(c1ccccn1)N(Cc1cccs1)C1(C(=O)NC2CCCCC2)CCCCC1`, the Potency entry was “inactive”.

Regarding `CC12CCC(OC3OC(CO)C(O)C(O)C3OC3OC(CO)C(O)C(O)C3O)CC1CCC1C2CCC2(C)/C(=C3/COC(=O)C3)CCC12O` (stereo not given), the Potency entry is “inactive”.

As to `Cc1cc2sc(NC(=O)Cc3ccccc3)nc2cc1Cl`, the Potency entry is “inactive”.

For the molecule `CN(C)C(CCOc1cccc2ccccc12)c1ccccc1` (stereo not given), the Potency result is “inactive”.

As to `CC(=O)OC/C(=C/C(=O)O)CC[C@@H]1C(C=O)=CC[C@@H]2C(C)(C)CCC[C@@]12C`, the Potency entry is “inactive”.

On to `C=C(C)C(=O)O[C@H]1/C(C=O)=C\CC/C(CO)=C/[C@H]2OC(=O)C(=C)[C@@H]2[C@@H]1OC`, for which the Potency result was “inactive”.

Turning to `CC1=CC2/C=C(\C)CCC3OC(C)(C)OC3CCC(=O)C23C(=O)NC(CC(C)C)C3C1C` (stereo not given), the Potency entry is “inactive”.
